What all share (format): functional
The test system of assay [1] is Plasmodium falciparum. The assay is described as follows: GSK_TCMDC: Inhibition of Plasmodium falciparum 3D7 in whole red blood cells, using parasite LDH activity as an index of growth. Test compounds present at 2uM.
Assay [2] has as its system Plasmodium falciparum. Nature of the assay: GSK_TCMDC: Inhibition of Plasmodium falciparum Dd2 in whole red blood cells, using parasite LDH activity as an index of growth. Test compounds present at 2uM.
In assay [3] the test system is HepG2. Nature of the assay: GSK_TCMDC: Percent inhibition of human HepG2 cell line. Test compounds present at 10uM.

The term Inhibition denotes the change of the read-out against control, counted positive when it falls. Read a high Inhibition as strong suppression. In the case of `CC1(C)CCCN(C(=O)Cc2ccc3c(c2)CCCC3)C1CN1CC=CC1.Cl` (configuration not stated), the Inhibition in assay [1] was 98%; in assay [2], 1%; in assay [3] it was 0%.
With `Cc1[nH]c2ccc([N+](=O)[O-])cc2c1C1=CCN(C)CC1`, the Inhibition came out at 86% in assay [1], 68% in assay [2] and 6% in assay [3].
On the same counts, the results for `Br.COc1ccc(C[C@@H](C)NC[C@H](O)c2cccc(Cl)c2)cc1F` are 88%, 76% and 2%.
On the same counts, the results for `COC(=O)c1ccc(CC(C)NCC(O)c2cccc(C(F)(F)F)c2)c(OC)c1` (configuration not stated) are 100%, 98% and 5%.

Values taken from ChEMBL document CHEMBL1157539, “Thousands of chemical starting points for antimalarial lead identification” (Nature, 2010).
